Compound activity (PubChem BioAssay)
JMJD2E inh – qHTS Assay for Inhibitors of Human Jumonji Domain Containing 2E (JMJD2E). Lysine-specific demethylase 4E (Homo sapiens), B2RXH2. JMJD2E catalytic domain, FDH-coupled NADH fluorescence (FDH is formaldehyde dehydrogenase). Potency, µM (doses to about 57.1 µM), for inactives: at the top dose activity change, negative = inhibition, most hits filed as inhibitors. 1.6% of 230,000 active; active = well fitted inhibition curve with a large enough effect, not every such curve was filed as active; inconclusive = small, poorly fitted or top-dose-only effect, or another doubt; inactive = no such curve, though single readings can be large or run the other way;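 note: 0% = wells with enzyme and -100% = buffer wells without enzyme; nearly all actives have a fitted effect of over 50% in size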
L3MBTL1 block – qHTS Assay for the Inhibitors of L3MBTL1; 0.66% of 230,000 active; Potency, µM (doses to about 57.1 µM), for the others: top-dose activity, negative = inhibition, most hits filed as inhibitors; AlphaScreen L3MBTL1–H3K9me1 peptide binding; Lethal(3)malignant brain tumor-like protein 1 (Homo sapiens), Q9Y468; note: nearly all actives have a fitted effect of over 60% in size
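L3MBTL1 (50 nM) pre-complexed 30 min with biotinylated H3(1-15)K9me1 peptide (75 nM), then compounds added for 30 min at room temperature; AlphaScreen streptavidin donor/nickel chelate acceptor beads (10 ug/mL final) read after 30 min dark incubation.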
BLM helicase inh – qHTS Assay for Inhibitors of Bloom's syndrome helicase (BLM) | RecQ-like DNA helicase BLM (Homo sapiens), P54132 | recombinant BLM DNA unwinding, fluorescence dequenching | Potency, µM (highest dose often 56.1 µM), for the others: at the highest dose activity change, negative = inhibition, actives largely listed as inhibitors | 0.2% of 350,000 active;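 note: plate controls were vehicle for no effect and no enzyme for full effect; nearly all actives have a fitted effect of over 35% in size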
TDP1 inh – qHTS Assay for Inhibitors of Tyrosyl-DNA Phosphodiesterase (TDP1); Tyrosyl-DNA phosphodiesterase 1 (Homo sapiens), Q9NUW8; recombinant TDP1, AlphaScreen DNA substrate cleavage; Potency, µM (titrated, usually from 130 µM), inactives show top-dose activity change, negative = inhibition, actives largely listed as inhibitors; 0.28% of 350,000 active; note: nearly all actives have a fitted effect of over 40% in size
Target sequence (Q9NUW8 whole entry, looked up): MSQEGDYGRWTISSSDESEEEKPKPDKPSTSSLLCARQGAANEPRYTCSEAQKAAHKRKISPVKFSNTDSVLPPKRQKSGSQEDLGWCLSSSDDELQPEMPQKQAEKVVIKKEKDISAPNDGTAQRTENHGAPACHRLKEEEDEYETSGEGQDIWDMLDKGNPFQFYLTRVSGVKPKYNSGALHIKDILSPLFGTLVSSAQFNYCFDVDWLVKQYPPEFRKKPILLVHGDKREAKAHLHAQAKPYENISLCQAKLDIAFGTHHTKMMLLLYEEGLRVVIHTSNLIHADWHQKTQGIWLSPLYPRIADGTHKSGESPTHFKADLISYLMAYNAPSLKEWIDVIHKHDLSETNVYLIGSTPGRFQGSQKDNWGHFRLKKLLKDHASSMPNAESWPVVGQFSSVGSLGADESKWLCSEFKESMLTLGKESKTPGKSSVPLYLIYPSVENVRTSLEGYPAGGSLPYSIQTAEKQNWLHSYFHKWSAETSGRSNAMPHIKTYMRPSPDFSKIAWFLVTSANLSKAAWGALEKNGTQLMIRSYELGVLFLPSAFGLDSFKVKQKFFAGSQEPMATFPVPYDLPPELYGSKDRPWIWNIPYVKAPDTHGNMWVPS
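AlphaScreen read-out: signal falls as enzyme removes the 3' tyrosine-FITC from a 5'-biotinylated DNA oligo (15 nM, 5 min, RT). Enzyme was E. coli-made recombinant Tdp1 at 1 nM, exposed to compound for 15 min beforehand; beads 10 ug/ml, 10 min.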
RECQ1 helicase – qHTS Assay for Inhibitors of RecQ-Like Dna Helicase 1 (RECQ1) | ATP-dependent DNA helicase Q1 (Homo sapiens), P46063 | RECQ1 DNA unwinding, red fluorescence kinetic read | Potency, µM (top dose mostly 57.3 µM), without a hit: at the top dose activity, negative = inhibition, usual class: inhibitors | 0.54% of 240,000 active | AID 2549, 2010;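 note: plate controls were vehicle for no effect and no enzyme for full effect; nearly all actives have a fitted effect of over 30% in size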
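50 nM RECQ1T1 preincubated 15 min with compound in Tris pH 8.0 buffer with MgCl2, DTT, Tween-20 and 2.5 ug/ml poly(dI-dC); started with 200 nM TAMRA/BHQ-2 forked duplex and 2 mM ATP. Unwinding read as fluorescence (525/598 nm), two reads 2 h apart.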
APE1 inh – qHTS Assay for Inhibitors of the Human Apurinic/apyrimidinic Endonuclease 1 (APE1); 0.35% of 350,000 active; Potency, µM (highest dose often 65.8 µM), for inactives: at the top dose activity change, negative = inhibition, usual class: inhibitors; recombinant APE1, TAMRA/BHQ-2 abasic DNA cleavage fluorescence;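 note: plate controls were vehicle for no effect and reference inhibitor for full effect; nearly all actives have a fitted effect of over 55% in size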
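Enzyme (0.75 nM final) and test compound are incubated 15 min at room temperature before adding 50 nM quenched THF abasic-site duplex. Cleavage dequenches TAMRA, followed at 525/598 nm over three reads one minute apart.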
Starred values were filed as active, the others as inactive; i = inactive; ? = inconclusive; nt = no result given; ! = not active in a repeat; [ ] = dose if it differs, or a comment. Only a selection was taken, and hits are over-represented in it overall. Unless noted, calls come from the whole dose curve; as a rule, active = well fitted curve in the direction sought with a large enough effect; inconclusive = small, poorly fitted or top-dose-only effect, or another doubt; inactive = no such curve, though single readings can be large; an effect the other way counts as inactive or inconclusive. Unless noted, % is set by controls: 0 for no effect and ±100 for the full control effect; potency is the fitted concentration of half-maximal effect.

SMILES | JMJD2E inh | L3MBTL1 block | BLM helicase inh | TDP1 inh | RECQ1 helicase | APE1 inh
CCN(C(=O)CSc1nnc(-c2cc3occc3n2C)n1-c1ccccc1C)c1ccccc1 | nt | nt | -3% | 1% | nt | nt
O=c1[nH]n2c(=O)c3c([nH]c2c1N=Nc1cccc(Cl)c1)CCC3 | -4% | 3.5µM* | 16µM* | -3% | 5% | 1%
O=Cc1ccc(-c2cccc(C(=O)O)c2)o1 | ? | ? | 5% | 45µM* | i | -14%
COCCc1nn2c(=O)cc(COC(=O)c3ccccc3C)nc2s1 | nt | nt | 1% | 6% | nt | nt
O=c1c2c3c(sc2nc2n1CCCCC2)CCC3 | 6% | nt | -7% | 7% | i | 0%
COC(=O)c1ccc(OCCOc2ccccc2C)cc1 | nt | 45% | -8% | 79µM* | nt | -14%
CNc1ccc(Br)cc(C(=O)/C=C/c2cccc(OC)c2OC)c1=O | 28µM* | ? | ? | 4%[56.1 µM] | -27% | ?
COCCn1cnc2c1-c1ccc(OC)c(c1)OC/C=C\COc1cccc-2c1 | nt | nt | 4% | 14% | -7% | 1%
CC(c1ccccc1)N(CCC(c1ccccc1)C1CCOC(C)(C)C1)C(=O)c1ccco1 (stereo not given) | -6% | -2% | -9% | -2% | -8% | -2%
Nc1nc(N)nc(-c2cc([N+](=O)[O-])ccc2O)n1 | nt | -6% | nt | 56µM* | nt | 20%
Oc1ccc(/C=N/Nc2cc(N3CCOCC3)nc(N3CCOCC3)n2)cc1O | 28µM* | -7% | -10% | 9% | -6% | -10%
CC1CCC2C(=O)N3C(CCC(C)C3c3ccc(-c4ccco4)cc3)C(=O)N2C1c1ccc(-c2ccco2)cc1 (stereo not given) | nt | nt | 3.5µM* | 3.5µM* | 2.5µM* | 4µM*
COC(=O)/C=C/c1ccc2c(c1)OCO2 | ? | 28% | 0% | 0% | 3% | -2%
COc1ccc(Cl)cc1NC(=O)CN(C)CC(=O)Nc1ccccc1-c1ccccc1 | ? | -13% | -11% | 3% | -19% | ?
CCN(CC)c1ccc2c(Cl)cc(=O)oc2c1 | ? | 92% | -3% | nt | -24% | -1%
O=C1c2sc3nc4n(c(=O)c3c2CCC1Br)CCCCC4 (stereo not given) | 18µM* | -8% | 25µM* | nt | -12% | -4%
Cc1ccc(C(=O)O)cc1N1C(=O)c2cccc3c([N+](=O)[O-])ccc(c23)C1=O | nt | 22µM* | 4% | nt | nt | -25%
O=C(CC(Sc1ccc(Br)cc1)C(=O)O)c1ccc(Br)cc1 (stereo not given) | nt | nt | -5% | nt | nt | 17%
COc1cccc(/C=N/NC(=O)NC2CCCCC2)c1O | 22µM* | 2% | -4% | 5% | -6% | 1%
CCOC(=O)/C(N=Nc1ccc(C(=O)O)cc1[N+](=O)[O-])=C(\C)O | -8% | -7% | 0% | -11% | 4% | -11%
CC1=C(C(=O)Nc2ccccc2)C(c2ccc(O)cc2)n2nc(-c3ccc(Cl)cc3)nc2N1 (stereo not given) | nt | nt | -6% | -1% | nt | nt
CCN1/C(=C/C=C/c2oc3ccc(-c4ccccc4)cc3[n+]2CC)Oc2ccc(-c3ccccc3)cc21 | 7.9µM* | -89% | 22µM* | 0% | -18% | 6%
Nc1sc2c(c1C(=O)NC1CCS(=O)(=O)C1)CCCC2 (stereo not given) | 28µM* | -1% | -10% | 2% | i | 0%
O=c1c2ccccc2sn1-c1cc(S(=O)(=O)N2CCOCC2)ccc1N1CCOCC1 | 8.9µM* | -5% | 3% | -1% | -14% | -4%
CCCc1nc2ccccc2c(=O)n1/N=C/c1ccccc1O | 32µM* | -5% | -2% | 7% | i | 15%
SMILES | JMJD2E inh | L3MBTL1 block | BLM helicase inh | TDP1 inh | RECQ1 helicase | APE1 inh
CCC(C(=O)O)N1C(=O)/C(=C/c2cccn2C)SC1=S (stereo not given) | -24% | -4% | 0% | -2% | -7% | 6%
Cc1cc(O)c(/C=N/c2ccccn2)c(=O)o1 | ? | ? | 3% | -8% | ? | -8%
CCCC(=O)NC(c1ccccc1OC)c1ccc2cccnc2c1O (stereo not given) | 32µM* | ? | -7% | 7% | -9% | 4%
Cc1ccc(NS(=O)(=O)c2ccc3c(ccn3C)c2)cc1C | nt | nt | nt | 0% | nt | nt
Oc1ccc(Br)cc1C=Nc1ccc(Cl)cc1 | -8% | nt | 0% | 0% | -7% | -4%
Cc1ccc(NS(=O)(=O)c2cc3c(cc2Cl)CCC(=O)N3)cc1Cl | nt | nt | nt | 1% | nt | nt
Cc1csc2ncc(C(=O)NCc3ccco3)c(=O)n12 | ? | ? | -6% | 45µM* | ? | ?
CCN(CC)c1ccc(/C=N/NC(=O)CCC(=O)NCc2ccccc2)c(O)c1 | 25µM* | -13% | 1% | 8% | i | -1%
Cc1cc(C(=O)N/N=C/c2cc(Br)cc([N+](=O)[O-])c2O)c2ccccc2n1 | 6.3µM* | ? | 4% | 11% | -5% | -3%
CN(C)Cc1ccccc1-c1cc(NC2CC2)ncn1 | -9% | nt | -11% | 3%[56.1 µM] | 2% | -1%
CCn1cc2nc(SCc3ccc(F)cc3)n(Cc3ccc(Cl)cc3)c(=O)c2n1 | nt | nt | -8% | 3% | nt | nt
COc1cccc(/C=N/Nc2nc(Nc3ccccc3)nc(-n3nc(C)cc3C)n2)c1O | 20µM* | nt | -21% | 13% | -12% | -9%
Clc1nc2ccccc2nc1Cl | nt | nt | nt | 16% | -3% | -1%
CN1CCN(c2ncc3nc(-c4cccs4)c(=O)n(CCC#N)c3n2)CC1 | nt | nt | -6% | nt | i | -7%
CC(=O)Nc1ccc(NC2=C/C(=N/S(=O)(=O)c3cccs3)c3ccccc3C2=O)cc1 | 43% | ? | 22µM* | 6% | 12% | 7%
O=C(Nc1ccccc1)c1ccc2nc(-c3ccco3)c(-c3ccco3)nc2c1 | ? | ? | 32µM* | 0% | 1% | 2%
S=C(NCc1ccco1)Nc1ccccc1 | 3% | -6% | -2% | 0% | -10% | 7%
COc1cccc(CNc2ccc3[nH]c(=O)[nH]c3c2)c1OCc1ccc(F)cc1 | nt | ? | -11% | nt | nt | 24%
O=[N+]([O-])c1ccc(/C=N/Nc2ncc(Br)cn2)cc1 | nt | 9% | -16% | 50µM* | nt | -7%
CC(=O)c1sc2c(c1C)c(=O)n(-c1ccc(Cl)cc1)c(=O)n2Cc1cc(=O)n2cc(Cl)ccc2n1 | nt | nt | -2% | 0% | nt | nt
